# The campaign covered roughly 310,000 compounds. About 14,000 (4.5%) showed an effect of 50% or more. Effects have a minus sign here. The sample as a whole holds a higher share of strong results than the screen did.
# Molecular target: human ether-à-go-go-related gene (hERG) potassium channel (human, UniProt Q12809)
# Assay: primary screen, population patch clamp on CHO cells stably expressing hERG; higher = less effect of the substance
# 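Also: peak tail current of the secondary pulse compared with the same well before compound.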
# Chain of human ether-à-go-go-related gene (hERG) potassium channel (Q12809 whole entry, looked up): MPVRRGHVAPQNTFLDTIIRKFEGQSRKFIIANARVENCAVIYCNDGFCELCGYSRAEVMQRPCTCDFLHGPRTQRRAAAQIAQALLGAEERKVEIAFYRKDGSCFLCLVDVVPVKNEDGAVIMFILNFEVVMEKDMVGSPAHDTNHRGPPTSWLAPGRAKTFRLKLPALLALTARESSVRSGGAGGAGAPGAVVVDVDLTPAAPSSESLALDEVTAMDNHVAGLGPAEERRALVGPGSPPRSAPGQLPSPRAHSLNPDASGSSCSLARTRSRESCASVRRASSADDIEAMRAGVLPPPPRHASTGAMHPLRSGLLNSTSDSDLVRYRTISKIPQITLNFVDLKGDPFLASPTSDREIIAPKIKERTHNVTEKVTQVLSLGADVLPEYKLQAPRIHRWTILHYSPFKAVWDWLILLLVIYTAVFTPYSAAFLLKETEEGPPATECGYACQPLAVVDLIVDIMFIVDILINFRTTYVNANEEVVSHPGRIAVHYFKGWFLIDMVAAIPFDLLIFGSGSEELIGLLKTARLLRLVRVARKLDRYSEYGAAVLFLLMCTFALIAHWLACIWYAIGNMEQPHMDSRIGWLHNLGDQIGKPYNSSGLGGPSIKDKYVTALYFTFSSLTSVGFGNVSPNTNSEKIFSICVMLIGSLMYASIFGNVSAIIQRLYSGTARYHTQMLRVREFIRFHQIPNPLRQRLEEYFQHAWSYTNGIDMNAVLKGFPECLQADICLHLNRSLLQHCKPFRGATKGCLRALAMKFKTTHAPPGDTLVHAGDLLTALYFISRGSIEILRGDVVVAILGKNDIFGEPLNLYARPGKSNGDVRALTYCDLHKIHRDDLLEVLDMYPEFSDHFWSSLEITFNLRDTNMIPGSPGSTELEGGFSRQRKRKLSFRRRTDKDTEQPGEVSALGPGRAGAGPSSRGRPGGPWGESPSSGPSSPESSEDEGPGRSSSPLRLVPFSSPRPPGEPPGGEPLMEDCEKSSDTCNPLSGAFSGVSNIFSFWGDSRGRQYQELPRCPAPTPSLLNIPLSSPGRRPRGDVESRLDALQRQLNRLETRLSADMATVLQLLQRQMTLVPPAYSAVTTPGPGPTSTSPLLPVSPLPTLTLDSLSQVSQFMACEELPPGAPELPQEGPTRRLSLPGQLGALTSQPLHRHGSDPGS
row,Structure (SMILES),"hERG current change (%, negative = inhibition) at 10uM"
1,Cc1ccc(NC(=O)Nc2cnccn2)cc1,5.11%
2,CCOC(=O)c1cc(S(=O)(=O)NCCc2ccccc2)cn1C,2.98%
3,Cc1ccc(-n2c(SCC(=O)N3c4ccccc4Sc4ccccc43)nnc2-c2ccncc2)cc1,-3.06%
4,CCCCC(=O)N1CCN(c2ccc(OC)cc2[N+](=O)[O-])CC1,-64.5%
5,COc1cccc(CN(CC(=O)NCc2ccco2)C(=O)CNS(=O)(=O)c2ccccc2)c1,-53.1%
6,O=C(CN1CCOCC1)Nc1ccccc1,13.8%
7,Cc1onc(-c2ccccc2)c1C(=O)N1CCN(c2ccc([N+](=O)[O-])cc2)CC1,-36.4%
8,Cc1cc(C(C)(C)C)oc1C(=O)O,27.6%
9,COc1ccccc1/C=C1\SC(=S)N(CCC(=O)NCCCn2ccnc2)C1=O,-44.7%
10,Cc1ccc(-n2cc(CN3CCC(CO)(Cc4cccc(C(F)(F)F)c4)CC3)cn2)cc1,-76%
11,O=C(NCc1ccncc1)c1ccc(Cl)c(S(=O)(=O)N2CCOCC2)c1,12.4%
12,Cc1ccc(S(=O)(=O)C(CCC(=O)c2ccc(Cl)cc2)C(N)=O)cc1 (stereo not shown),-28.9%
13,CCCCC(CC)C(=O)Nc1cc(C(=O)NCc2ccc(C)cc2)ccc1N1CCC2(CC1)CC(c1cccc(Br)c1)=NO2 (stereo not shown),17.6%
14,Cc1cccc(N2C(=O)CC(NNc3nc4ccccc4s3)C2=O)c1 (stereo not shown),10.6%
15,CCOC(=O)C1C(=O)C=C(c2ccc(Br)cc2)CC1c1ccco1 (stereo not shown),-23.2%
16,CC(=O)Nc1ccc(S(=O)(=O)N(CC(=O)Nc2cc(C)on2)Cc2ccc(F)cc2)cc1,-11.5%
17,Cc1cc(NC(=O)/C=C/c2ccccc2)c(C(C)C)cc1O,10.7%
18,O=C(CSc1nnc(NC(=O)c2ccco2)s1)NC1CCCC1,18.6%
19,CCCSC1=C(C#N)C(c2ccc(O)c(OC)c2)CC(=O)N1 (stereo not shown),-45.1%
20,CC(CNC(=O)c1cc(COc2c(F)cccc2F)on1)Oc1cccnc1 (stereo not shown),-18.6%
21,COc1ccc(OC)c(S(=O)(=O)N2CCC(C(=O)NCc3ccc4c(c3)OCO4)CC2)c1,-3.84%
22,COC(=O)C(C)Sc1ccc2nnc(-c3ccccc3)n2n1 (stereo not shown),-30.8%
23,Cl.O=S(=O)(NCCN1CCOCC1)c1cccc(C(F)(F)F)c1,5.32%

row,Structure (SMILES),"hERG current change (%, negative = inhibition) at 10uM"
1,CCCCCOC(=O)Cn1c(=O)oc2ccccc21,0.0173%
2,COc1cccc(CC(=O)Nc2cc(S(=O)(=O)N3CCCCC3)ccc2C)c1,-15.9%
3,CC(C)NC(=O)C1CCN(C2CCN(Cc3nc4ccccc4s3)CC2)CC1,-65.2%
4,CC1(C)CC(=O)C=C(Nc2ccccc2NC(=O)c2cnccn2)C1,-64.7%
5,CCOC(=O)N1CCN(CCCc2ccccc2)CC1,-6.26%
6,Cc1cccc(C(=O)N2CCN(c3ncnc4c3cnn4-c3ccccc3)CC2)c1,-19.4%
7,c1ccc(N(c2ccccc2)c2nc(-n3ccnc3)nc(-n3ccnc3)n2)cc1,-24.2%
8,CCOC(=O)C1(CCc2ccccc2)CCN(Cc2ccc(O)cc2)CC1,-83.4%
9,CCOC(=O)c1c(C)oc2ccc(OC(=O)N3CCOCC3)cc12,-16.1%
10,CC(C)c1ccc(NC2CCCN(C(=O)CCN3CCOCC3)C2)cc1 (stereo not shown),0.518%
11,CCN(Cc1ccncc1)C(=O)c1cc(COc2ccc(C)c(C)c2)on1,-69.5%
12,Cc1[nH]c2ccccc2c1C(=O)CSc1nc2ccccc2c(=O)n1CCCN1CCOCC1,-5.57%
13,Cl.O=C(COc1ccccc1)N1CCN(CC(O)COc2ccccc2)CC1 (stereo not shown),-50.8%
14,Clc1ccc(-c2[nH]ncc2N=Nc2ccccc2)cc1,15.3%
15,O=C(c1ccccc1)N1CCN(C(=S)NCc2ccc3c(c2)OCO3)CC1,-59.4%
16,CC(=O)NC(Cc1ccc(F)cc1)C(=O)NC1CCN(c2nnnn2-c2ccccc2)CC1 (stereo not shown),-41%
17,Nc1cccc(-n2cccc2)c1,18.5%
18,Cc1cccn2c(=O)nc(SCC(=O)N3CCC(Cc4ccccc4)CC3)nc12,-78.9%
19,CCN1CCCC1CNc1ncnc2c1[nH]c1ccc(F)cc12 (stereo not shown),-76.6%
20,CN(Cc1ccccc1)C(=O)C1CCN(S(C)(=O)=O)CC1,16.1%
21,CCN(CCn1cccn1)C(=O)c1cc(COc2ccc(F)c(F)c2)on1,-96%
22,Cc1cccc(-c2nc(CSCC(=O)N3CCN(c4ccccn4)CC3)c(C)o2)c1,-41.2%
23,CN(C)CCN=Cc1c(O)n(Cc2ccc3c(c2)OCO3)c(=O)c2ccccc12,-13.8%

row,Structure (SMILES),"hERG current change (%, negative = inhibition) at 10uM"
1,Cc1ccc(Cn2c(=O)n(Cc3ccco3)c(=O)c3ccccc32)cc1,16.3%
2,Cc1ccc(S(=O)(=O)NCc2ccccc2)cc1C(=O)N(C)CC(=O)Nc1c(Cl)cccc1Cl,-30.4%
3,COc1ccc(Nc2nc(N3CCOCC3)nc(N3CCOCC3)n2)cc1,11.7%
4,Cc1cc(C(=O)N2CCC(C)CC2)on1,1.18%
5,O=C(OCC1OC(n2ncc(=O)[nH]c2=O)C(OC(=O)c2ccccc2)C1OC(=O)c1ccccc1)c1ccccc1 (stereo not shown),14.6%
6,O=[N+]([O-])c1ccc(Cc2ccccn2)c([N+](=O)[O-])c1,-50.2%
7,Cc1cc(C)n(CC(O)COc2ccc(F)cc2)n1 (stereo not shown),9.76%
8,O=S(=O)(c1ccccc1F)N1CCC(c2nc3ccccc3[nH]2)CC1,-13.3%
9,Cc1ccc(NCc2nnc(SCCN3CCCCC3)n2CC2CCCO2)c(C)c1 (stereo not shown),-58.5%
10,O=C(c1ccc(Cl)c(S(=O)(=O)N2CCCC2)c1)N1CCN(c2ccccc2)CC1,-8.69%
11,Cc1ccc2nc(CSc3nnc(-c4ccco4)n3-c3ccccc3)cc(=O)n2c1,-21.1%
12,Cc1ccc(NC(=O)CSc2nnc(CSc3nc(C)cc(C)n3)n2Cc2ccco2)c(C)c1,-39.5%
13,COc1ccc(CCC(C)NCC(C)c2ccccc2)cc1 (stereo not shown),-48.3%
14,CN=C1c2cc3c(Br)c(OC)ccc3n2CCN1C.Cl,-66.9%
15,O=[N+]([O-])c1ccc(Cl)cc1,10.9%
16,CCCSCCCNC(=O)Cn1cc2c(n1)CCC(C)C2 (stereo not shown),-12.8%
17,C=CCNc1nc(NCCN2CCOCC2)nc(OC)n1,-4.89%
18,COc1ccc2occ(C(=O)c3ccc(N)cc3)c2c1,2.02%
19,COC(=O)c1ccc(C(=O)N2CCCC(CNC(=O)c3ccc(F)cc3)C2)cc1 (stereo not shown),-5.82%
20,CCOC(=O)CN1C(=O)C(O)(CC(=O)c2ccccn2)c2ccccc21 (stereo not shown),14.6%
21,CC1CCN(Cc2c(C(=O)N/N=C/c3ccc(C(C)C)cc3)nnn2-c2nonc2N)CC1,20.2%

# — PMC4336329 (PLoS ONE, 2015)
